From PubChem BioAssay (NCI)
About 79,000 compounds went through this panel and 15% of them were active in at least one assay; those are over-represented in the sample as a whole. Unmarked numbers belong to inactive results. Rule as the data show it: active = growth inhibition above about 70%; inactive = the rest.

Assay: NCI Yeast Anticancer Drug Screen. Data for the mec2-1 strain (AID 157)
Details: S. cerevisiae mec2-1 strain, at 50.0 µM, hits give high values
Summary of the method: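 mec2-1 yeast strain, carrying an alteration in DNA damage repair or cell cycle control, was exposed to compounds; growth inhibition was measured relative to vehicle-treated controls.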
`CCOC(=O)c1ccc(NC(=O)/C=C/C(=O)O)cc1` showed a growth inhibition of -17.9%. Compound `Cc1ccc(-n2cnc3c(Cl)ncnc32)cc1` has a growth inhibition of -0.05%. Compound `CCOC(=O)N[C@@H]1C(CC(=O)OC)O[C@H]2OC(C)(C)O[C@H]21` (stereo not given in full) has a growth inhibition of -7.2%. With `COc1ccc(N=Cc2cc(Cl)cc(Cl)c2OC(=O)c2ccccc2)cc1` the growth inhibition was -31.1%. `CSc1nc(N)c(NS(=O)(=O)c2ccc([N+](=O)[O-])cc2)c(=O)[nH]1` showed a growth inhibition of -8.05%. With `CCOc1ncc(C(O)c2ccc(F)cc2)c(OCC)n1` (stereo not given) the growth inhibition was -3.95%. For `COc1cc(C(=O)N2C3C4CCC(C)(OC4(C)C)C32)cc(OC)c1OC` (stereo not given), the growth inhibition was -15.4%. Compound `CCCCc1c[nH]n(C(N)=NCCSCc2nc[nH]c2C)c1=O` has a growth inhibition of -18.4%. Compound `CCOC(=O)c1ccc(C(=O)OCC)n1-c1cc2cc(c1)CSCc1cc(cc(-n3c(C(=O)OCC)ccc3C(=O)OCC)c1)CSC2` has a growth inhibition of -30.1%. With `NC1C=NNC1=O` (stereo not given) the growth inhibition was -7.95%. In the case of `O=C1CSC(=NCCN=C2NC(=O)CS2)N1`, the growth inhibition was 18.3%. In the case of `OCC1CC=CCC1` (stereo not given), the growth inhibition was -22.1%. With `CC(C)=CCC/C(C)=C/CN` the growth inhibition was -2.6%. `O=C(Oc1ccc(OC(=O)c2ccccc2)c(C2CCCCCC2)c1)c1ccccc1` showed a growth inhibition of -1.75%. `Cc1[nH]c(=O)nc(N/N=C/c2ccc(Cl)cc2)c1C(=O)Nc1ccc(Cl)cc1` gave a growth inhibition of 16.4%. For `CC(=O)C1(C)CCC2C3CCC4=CC(=O)CCC4=C3CCC21C` (stereo not given), the growth inhibition was 1.3%. Work on `CC(C)N1CN(C(C(=O)N[C@@H]2C(=O)N3C2SC(C)(C)C3C(=O)O)c2ccccc2)CSC1=S` (stereo not given in full) yielded a growth inhibition of -15.4%. `N#CC(C(=O)C(=O)Nc1cccc(Cl)c1)c1ccccc1` (stereo not given) showed a growth inhibition of -6.9%. `CCC(C)(CCC(C)C)c1ccncc1` (stereo not given) showed a growth inhibition of 9.3%. Compound `CCCCOC(OCCCC)C(OCCCC)OCCCC` has a growth inhibition of 8.2%. In the case of `C=CCOC(=O)CC(O)(CC(=O)OCC=C)C(=O)OCC=C`, the growth inhibition was -17.9%. For `CC1=C(C(=O)Nc2ccc([N+](=O)[O-])cc2)C(c2ccc3c(c2)OCO3)C(C(=O)Nc2ccc([N+](=O)[O-])cc2)=C(C)N1`, the growth inhibition was 15.3%. `O=C(O)CCC1(c2ccccc2)NC(=O)NC1=O` (stereo not given) gave a growth inhibition of -2.85%. Compound `COc1ccccc1C1C(C(=O)Nc2ccccc2)=C(C)NC(C)=C1C(=O)Nc1ccccc1` has a growth inhibition of -21.9%. `C[C@]12CC[C@@H]3c4ccc(OCCCO)c([N+](=O)[O-])c4CC[C@H]3[C@@H]1CCC2=O` gave a growth inhibition of 6.8%. In the case of `C[Si](C)(C)N1CCCC1`, the growth inhibition was -26.9%. For `CCOCCOC(=O)c1ccc(C(C)C)cc1`, the growth inhibition was 1.75%. Work on `NC(=O)c1ccccc1NC(=O)C(=O)C(C(=O)c1ccc2ccccc2c1)C1OC(=O)c2ccccc21` (stereo not given) yielded a growth inhibition of -2.15%. Compound `N#CCCN(c1ccc(C=Nc2ccc(C(=O)O)cc2)cc1)S(=O)(=O)c1ccccc1` has a growth inhibition of -29.6%. Compound `CCCCC1=C(C)C/C(=N/Nc2ccc([N+](=O)[O-])cc2[N+](=O)[O-])C(C)C1CCCC` (stereo not given) has a growth inhibition of 2.8%. In the case of `CC(=O)Nc1ccc(S(=O)(=O)N=S(c2ccccc2)c2ccccc2)cc1`, the growth inhibition was 3.05%. Compound `CCCCCCCCCCCCSc1nc2c([nH]1)c(=O)n(C)c(=S)n2C` has a growth inhibition of 0.75%. `CC1(C)OC2C(COCc3ccccc3)=CC(n3ccc(=O)[nH]c3=O)C2O1` (stereo not given) showed a growth inhibition of -16.8%. Compound `O=C1C=CC(=O)C1N=Nc1ccccc1` has a growth inhibition of 19.1%. `CCOC(=O)Nc1ccc(C2SCCN2C(=O)Nc2ccc(Cl)cc2)cc1` (stereo not given) gave a growth inhibition of -14.3%. In the case of `C[C@@]12CCC(=O)C=C1CC[C@H]1C2C(=O)C[C@]2(C)C1CC[C@@]2(O)C(=O)COC(=O)CCC(=O)O` (stereo not given in full), the growth inhibition was 10.3%. Work on `O=S(=O)(c1ccc(O)c(Cl)c1)c1ccc(O)c(Cl)c1` yielded a growth inhibition of 37.5%. With `CC(C)N(C(=O)C12C3C4C5C3C1(C(=O)N(C(C)C)C(C)C)C5(C#N)C42)C(C)C` (stereo not given) the growth inhibition was 3.65%. With `NCc1ccccc1F` the growth inhibition was -23.9%. With `O=C1c2ccccc2C(=O)N1Cc1ccccc1-c1c2nc(c(-c3ccccc3CN3C(=O)c4ccccc4C3=O)c3ccc([nH]3)c(-c3ccccc3CN3C(=O)c4ccccc4C3=O)c3nc(c(-c4ccccc4CN4C(=O)c5ccccc5C4=O)c4ccc1[nH]4)C=C3)C=C2` the growth inhibition was -1.55%.

Assay: NCI Yeast Anticancer Drug Screen. Data for the sgs1 mgt1 strain (AID 161);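 also: 0% = growth of cultures given vehicle only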
Details: S. cerevisiae sgs1 mgt1 strain, at 50.0 µM, hits give high values
Summary of the method: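 Yeast cells carrying a defined DNA-repair defect were exposed to test compounds. Growth inhibition was measured relative to vehicle-treated controls.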
With `CCOC(=O)c1ccc(NC(=O)/C=C/C(=O)O)cc1` the growth inhibition was -2.9%. `Cc1ccc(-n2cnc3c(Cl)ncnc32)cc1` gave a growth inhibition of -12.1%. Work on `CCOC(=O)N[C@@H]1C(CC(=O)OC)O[C@H]2OC(C)(C)O[C@H]21` (stereo not given in full) yielded a growth inhibition of 10.4%. Work on `COc1ccc(N=Cc2cc(Cl)cc(Cl)c2OC(=O)c2ccccc2)cc1` yielded a growth inhibition of 8.55%. In the case of `CSc1nc(N)c(NS(=O)(=O)c2ccc([N+](=O)[O-])cc2)c(=O)[nH]1`, the growth inhibition was 5.65%. `CCOc1ncc(C(O)c2ccc(F)cc2)c(OCC)n1` (stereo not given) gave a growth inhibition of 1.15%. `COc1cc(C(=O)N2C3C4CCC(C)(OC4(C)C)C32)cc(OC)c1OC` (stereo not given) showed a growth inhibition of 2.8%. For `CCCCc1c[nH]n(C(N)=NCCSCc2nc[nH]c2C)c1=O`, the growth inhibition was -9.95%. `CCOC(=O)c1ccc(C(=O)OCC)n1-c1cc2cc(c1)CSCc1cc(cc(-n3c(C(=O)OCC)ccc3C(=O)OCC)c1)CSC2` showed a growth inhibition of -20.9%. `NC1C=NNC1=O` (stereo not given) showed a growth inhibition of -9.5%. With `O=C1CSC(=NCCN=C2NC(=O)CS2)N1` the growth inhibition was 9.25%. In the case of `OCC1CC=CCC1` (stereo not given), the growth inhibition was -4.35%. `CC(C)=CCC/C(C)=C/CN` showed a growth inhibition of 20.4%. Work on `O=C(Oc1ccc(OC(=O)c2ccccc2)c(C2CCCCCC2)c1)c1ccccc1` yielded a growth inhibition of 25.1%. With `Cc1[nH]c(=O)nc(N/N=C/c2ccc(Cl)cc2)c1C(=O)Nc1ccc(Cl)cc1` the growth inhibition was -3.9%. `CC(=O)C1(C)CCC2C3CCC4=CC(=O)CCC4=C3CCC21C` (stereo not given) showed a growth inhibition of 50.9%. In the case of `CC(C)N1CN(C(C(=O)N[C@@H]2C(=O)N3C2SC(C)(C)C3C(=O)O)c2ccccc2)CSC1=S` (stereo not given in full), the growth inhibition was 3.85%. In the case of `N#CC(C(=O)C(=O)Nc1cccc(Cl)c1)c1ccccc1` (stereo not given), the growth inhibition was -19%. In the case of `CCC(C)(CCC(C)C)c1ccncc1` (stereo not given), the growth inhibition was -0.05%. With `CCCCOC(OCCCC)C(OCCCC)OCCCC` the growth inhibition was 19.8%. For `C=CCOC(=O)CC(O)(CC(=O)OCC=C)C(=O)OCC=C`, the growth inhibition was -11.8%. `CC1=C(C(=O)Nc2ccc([N+](=O)[O-])cc2)C(c2ccc3c(c2)OCO3)C(C(=O)Nc2ccc([N+](=O)[O-])cc2)=C(C)N1` showed a growth inhibition of 21.6%. For `O=C(O)CCC1(c2ccccc2)NC(=O)NC1=O` (stereo not given), the growth inhibition was -18.4%. `COc1ccccc1C1C(C(=O)Nc2ccccc2)=C(C)NC(C)=C1C(=O)Nc1ccccc1` showed a growth inhibition of -36.2%. In the case of `C[C@]12CC[C@@H]3c4ccc(OCCCO)c([N+](=O)[O-])c4CC[C@H]3[C@@H]1CCC2=O`, the growth inhibition was 17.7%. In the case of `C[Si](C)(C)N1CCCC1`, the growth inhibition was -16.8%. For `CCOCCOC(=O)c1ccc(C(C)C)cc1`, the growth inhibition was 7.8%. For `NC(=O)c1ccccc1NC(=O)C(=O)C(C(=O)c1ccc2ccccc2c1)C1OC(=O)c2ccccc21` (stereo not given), the growth inhibition was 10.6%. In the case of `N#CCCN(c1ccc(C=Nc2ccc(C(=O)O)cc2)cc1)S(=O)(=O)c1ccccc1`, the growth inhibition was 7.4%. For `CCCCC1=C(C)C/C(=N/Nc2ccc([N+](=O)[O-])cc2[N+](=O)[O-])C(C)C1CCCC` (stereo not given), the growth inhibition was -13.6%. Compound `CC(=O)Nc1ccc(S(=O)(=O)N=S(c2ccccc2)c2ccccc2)cc1` has a growth inhibition of 8.45%. `CCCCCCCCCCCCSc1nc2c([nH]1)c(=O)n(C)c(=S)n2C` showed a growth inhibition of -31.9%. In the case of `CC1(C)OC2C(COCc3ccccc3)=CC(n3ccc(=O)[nH]c3=O)C2O1` (stereo not given), the growth inhibition was 1.7%. `O=C1C=CC(=O)C1N=Nc1ccccc1` gave a growth inhibition of 16.9%. In the case of `CCOC(=O)Nc1ccc(C2SCCN2C(=O)Nc2ccc(Cl)cc2)cc1` (stereo not given), the growth inhibition was -9.45%. With `C[C@@]12CCC(=O)C=C1CC[C@H]1C2C(=O)C[C@]2(C)C1CC[C@@]2(O)C(=O)COC(=O)CCC(=O)O` (stereo not given in full) the growth inhibition was -19.8%. For `O=S(=O)(c1ccc(O)c(Cl)c1)c1ccc(O)c(Cl)c1`, the growth inhibition was 16.1%. Work on `CC(C)N(C(=O)C12C3C4C5C3C1(C(=O)N(C(C)C)C(C)C)C5(C#N)C42)C(C)C` (stereo not given) yielded a growth inhibition of 5.6%. With `NCc1ccccc1F` the growth inhibition was 12.3%. `O=C1c2ccccc2C(=O)N1Cc1ccccc1-c1c2nc(c(-c3ccccc3CN3C(=O)c4ccccc4C3=O)c3ccc([nH]3)c(-c3ccccc3CN3C(=O)c4ccccc4C3=O)c3nc(c(-c4ccccc4CN4C(=O)c5ccccc5C4=O)c4ccc1[nH]4)C=C3)C=C2` showed a growth inhibition of -0.8%.
